Compound activity (PubChem)
The full list was thinned out, with hits kept by preference.
LmPK inh – blocks Leishmania mexicana pyruvate kinase activity. Q27686. purified LmPK, Kinase-Glo ATP luminescence, 1 h. Potency, µM (series often up to 57.5 µM), without a hit: top-dose activity change, negative = inhibition, hits mostly inhibitors. actives 0.37% (n = 290,000); also: potency is read from the fitted curve at half-maximal effect; % is scaled to controls: 0 for no effect and ±100 for the full control effect
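qHTS format; LmPK 0.1 nM; substrates PEP 0.5 mM and ADP 0.1 mM. One-hour room-temperature incubation, then coupled luciferase luminescence; 0.5 nM enzyme wells mark activation.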
TbPYK inhibitor – blocks Trypanosoma brucei pyruvate kinase. TbPYK enzyme, Kinase-Glo Plus ATP luminescence, 45 min. Potency, µM (titrated, usually from 76.8 µM), for the others: at the highest dose activity, negative = inhibition, usual class: inhibitors. actives 0.12% (n = 410,000); also: potency is read from the fitted curve at half-maximal effect; % is scaled to controls: 0 for no effect and ±100 for the full control effect; nearly all actives have a fitted effect of over 50% in size
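Activity of T. brucei pyruvate kinase was followed by Kinase-Glo Plus luminescence after the enzyme reacted 45 min at room temperature with 130 uM ADP (final) and substrate. Test compounds were added before ADP at multiple concentrations.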
CHX counter – counter-screen for Shiga toxin inhibitors: cycloheximide protein synthesis inhibition; cell reporter, cycloheximide protein synthesis inhibition counterscreen; actives 12% (n = 300,000); max response, %; AID 2314; in the data active = max response mostly above about 13%, no sharp cut-off; inactive = mostly below about 14%; also: read at 38.3 µM for the half of the compounds with a filed dose; 0% is about no effect
Shiga inhibitor – inhibitors of Shiga toxin in Vero cells; Vero cells, Shiga toxin protein synthesis inhibition reporter; inhibition, % at 38.7 µM; actives 9.2% (n = 290,000); AID 2315; in the data active = inhibition mostly above about 28%, no sharp cut-off; inactive = mostly below about 43%; also: 0% is about no effect
RE007 growth inh – less growth of the S. pombe RE007 Vpr strain. S. pombe RE007 Vpr strain, BacTiter-Glo ATP luminescence, 24 h. Potency, µM (doses to about 92.2 µM), inactives show at the top dose activity change, negative = less growth, hits mostly inhibitors. actives 0.21% (n = 360,000); active = well fitted falling curve with a large enough effect; inconclusive = small, poorly fitted or top-dose-only effect; inactive = no such curve, though single readings can be large or run the other way; also: potency is read from the fitted curve at half-maximal effect; % is scaled to controls: 0 for no effect and ±100 for the full control effect; nearly all actives have a fitted effect of over 50% in size
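Fission yeast RE007 carrying one integrated HIV-1 vpr copy, seeded at OD 0.01 in PMG+AL medium with 23 nL pinned compound. Grown 24 h at 30 degrees; viability read by BacTiter-Glo luminescence after 5 min.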
Giardia FBPA inh – blocks Giardia fructose-bisphosphate aldolase activity; A8B2U2; purified Giardia FBPA; Potency, µM (series often up to 59.6 µM), for the others: at the highest dose activity, negative = inhibition, most hits filed as inhibitors; actives 0.71% (n = 290,000); also: potency is read from the fitted curve at half-maximal effect; % is scaled to controls: 0 for no effect and ±100 for the full control effect; nearly all actives have a fitted effect of over 55% in size
Target sequence (A8B2U2 whole entry, looked up): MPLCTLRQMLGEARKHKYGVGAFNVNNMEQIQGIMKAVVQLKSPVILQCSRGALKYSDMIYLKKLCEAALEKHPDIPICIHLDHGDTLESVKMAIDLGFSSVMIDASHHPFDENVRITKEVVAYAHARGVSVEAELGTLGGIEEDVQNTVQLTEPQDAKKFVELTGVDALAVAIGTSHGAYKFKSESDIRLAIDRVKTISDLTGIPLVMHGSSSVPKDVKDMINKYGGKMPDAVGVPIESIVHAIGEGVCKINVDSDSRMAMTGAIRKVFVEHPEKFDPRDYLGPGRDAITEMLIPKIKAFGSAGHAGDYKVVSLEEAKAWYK
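40 nM FBPA preincubated 10 min at RT with compound (up to 57.5 uM final), then substrate plus GAPDH/TPI/NAD/arsenate coupling and diaphorase/resazurin added. Fluorescence read after 20 min at RT, 525/598 nm.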
* hit, by the source's call; ? = inconclusive; nt = not tested or not shown. Unless noted, calls follow the shape of the dose curve; as a rule, active = well fitted curve in the direction sought with a large enough effect; inconclusive = small, poorly fitted or top-dose-only effect, or another doubt; inactive = no such curve, though single readings can be large; an effect the other way counts as inactive or inconclusive.

SMILES | LmPK inh | TbPYK inhibitor | CHX counter | Shiga inhibitor | RE007 growth inh | Giardia FBPA inh
Cc1cccc(CCNC(=O)C2CCC(CNS(=O)(=O)c3ccccc3)CC2)c1 (stereo not drawn) | nt | -10% | nt | nt | nt | nt
COc1cccc(C(=O)NNC2OC(CO)C(O)C2O)c1 (stereo not drawn) | 0% | 2% | 31* | 69* | 5% | 0%
O=C(O)Cc1sc(N/N=C\c2ccccc2)nc1-c1ccccc1 | -9% | -21% | 53* | 58* | 7% | 0%
CN(C)c1ccc(C(CNC(=O)c2ccc(C(C)(C)C)cc2)N2CCCC2)cc1 (stereo not drawn) | nt | 2% | nt | nt | nt | nt
C/C(=N/OC(=O)C1CC12CCC2)c1ccc(Br)cc1 (stereo not drawn) | 3% | 0% | 68* | 156* | 6% | 1%
Cc1cc(C(=O)Nc2sc3c(c2C#N)CCC(C)C3)no1 (stereo not drawn) | 0% | -18% | 36* | 76* | 7% | -2%
O=C(CN1C(=O)CCc2cc(Br)ccc21)Nc1ccc(OC(F)(F)F)cc1 | nt | 4% | nt | nt | nt | nt
CCOc1ccc(NC(=O)c2ccc(N)cc2)cc1 | -22% | 2% | 12* | 25* | -17% | 1%
Cc1ccc(Cl)cc1NC(=O)Cn1c(=O)n(Cc2ccccc2)c(=O)c2oc3ccccc3c21 | nt | -1% | nt | nt | nt | nt
COc1ccc(C(=O)Nc2ccc(C(F)(F)F)n(C)c2=O)cc1 | 0% | 6% | 19* | 58* | -23% | 0%
Cc1ccc(-c2nnc(CCC(=O)N(C)Cc3nccs3)o2)s1 | 2% | -4% | -4 | -6 | 15% | 0%
CCOC(=O)NC(=S)Nc1ccc(OC)cc1 | -1% | -1% | 18* | 33 | -5% | 0%
O=c1cc(-c2ccccc2O)oc2c(O)c(O)ccc12 | nt | nt | nt | nt | nt | 6.3µM*
CCCC(=O)Nc1ccc2nn(-c3ccc(OC)cc3)nc2c1 | -3% | -1% | 41* | nt | -9% | -8%
COc1ccccc1C(=O)N1c2ccccc2C(C)(c2ccc(Cl)cc2)CC1(C)C (stereo not drawn) | nt | 5% | nt | nt | nt | nt
O=C(Cc1cccs1)NCc1ccccc1F | 1% | -6% | 18* | 52* | 21% | 3%
COc1ccc(-n2c(=O)c3c4c(sc3n(Cc3ccc(C(C)(C)C)cc3)c2=O)CCC4)c(OC)c1 | nt | -4% | nt | nt | nt | nt
CC(C)N1C(=O)CC(Nc2ccc(N3CCOCC3)cc2)C1=O (stereo not drawn) | -11% | -4% | 39* | 30 | -7% | -2%
CCCCC(CC)CNC(=O)CCCc1nnc2n(CCC)c(=O)c3sccc3n12 (stereo not drawn) | nt | 0% | nt | nt | nt | nt
CC1CCC(NC(=O)c2ccc3c(c2)N(Cc2cccc(Cl)c2)C(=O)c2ccccc2S3=O)CC1 (stereo not drawn) | nt | 2% | nt | nt | nt | nt
COc1cc(NC(=O)c2csc3c2CCCC3)ncn1 | 2% | 1% | 40* | 53* | 4% | -3%
CCc1ccccc1Nc1ncnc2c1cnn2-c1ccc(Cl)cc1 | nt | 1% | nt | nt | nt | nt
CC(=O)c1ccc(N2CCN(S(=O)(=O)c3ccc(-c4cc(C(F)(F)F)on4)s3)CC2)cc1 | nt | -6% | nt | nt | nt | nt
CCn1c2ccccc2c2cc(NC(=O)N3CCOCC3)ccc21 | -3% | 5% | 32* | 85* | -4% | -17%
Cc1ccc2c(c1)CC1(CN2C)C(=O)OC2(CCCCC2)OC1=O | 14µM* | 0% | 5 | -17 | -6% | ?
SMILES | LmPK inh | TbPYK inhibitor | CHX counter | Shiga inhibitor | RE007 growth inh | Giardia FBPA inh
O=C(CN1C(=O)COc2ccc(S(=O)(=O)N3CCOCC3)cc21)N1CCN(c2ccccc2F)CC1 | nt | -13% | nt | nt | nt | nt
Cc1nc(NC(=O)C2CC2)sc1C(=O)Nc1ccccc1Cl | -6% | 0% | 33* | 19 | -16% | -6%
CC1(C(=O)O)CCCC2(C)c3cc(O)ccc3CCC12 (stereo not drawn) | nt | -1% | nt | nt | 1% | nt
CCOC(=O)c1sc(NS(=O)(=O)c2ccc(F)cc2)nc1C | -2% | 4% | -2 | -9 | -1% | 21%
CN(C(=O)CNC(=O)c1ccc(Br)o1)C1CCCCC1 | 0% | 7% | 21* | 78* | 5% | 1%
CCOc1ccccc1NC(=O)c1c2c(nc3ccccc13)C(=O)N(C1CCCCC1)C2 | nt | 0% | nt | nt | nt | nt
